Results filed as inconclusive are left out. Calls of active or inactive are those of the source. Calls come from the whole dose curve; as a rule, active = well fitted cell-killing curve with a large enough effect in the repeat runs; inconclusive = weak or mixed curves; inactive = flat fitted curve, though single readings scatter.
Assay: qHTS RealTime-Glo MT Cell Viability Assay in HepG2 cells - 24 hour (AID 1224867); note: nearly all actives have a fitted effect of over 50% in size
Settings: RealTime-Glo luminescence; series mostly up to 76.8 µM
From the text: U.S. Tox21 Program National Center for Advancing Translational Sciences [NCATS] NIH Chemical Genomics Center [NCGC] U.S. Environmental Protection Agency [EPA] National Institutes of Environmental Health Sciences [NIEHS] National Toxicology Program [NTP] U.S. Food and Drug Administration [FDA] Tox21 Assay Overview: Measure of cell viability is critical in the cell-base assay. Analysis of cell viability is necessary for the characterization of cell responses to cytotoxic drugs and environmental stress. A RealTime-Glo MT Cell Viability Assay to monitor cell viability in real time of continues cell culture during 40 hours of compound treatment was used to screen Tox21 10K library compounds in HepG2 cells. The RealTime-Glo MT Cell Viability Assay is a nonlytic, homogeneous, bioluminescent method to measure cell viability in real time using a simple, plate-based method. The assay involves adding NanoLuc luciferase and a cell-permeant prosubstrate to cells in culture. Viable cells reduce the proprietary prosubstrate to generate a substrate for NanoLuc luciferase. This substrate diffuses from cells into the surrounding culture medium, where it is rapidly used by the NanoLuc Enzyme to produce a luminescent signal. The signal correlates with the number of viable cells, making the assay well suited for cytotoxicity studies.
Tox21 Assay Protocol Summary: The mixture of HepG2 cell suspension and reagents were dispensed at 600cells/6 ul/well in 1536-well tissue culture treated black solid bottom plates using a Multidrop dispenser. After the assay plates were incubated at a 37 C/5% CO2 incubator for 5 hours, 23 nL of compounds dissolved in DMSO, positive and negative controls was transferred to the assay plate by a pintool work station. The plates were incubated at 37 C for 40 hours. The luminescence intensity were measured at 0h, 8h, 16h, 24h, 32h and 40h time points using ViewLux plate reader during compound treatment.
% is set by controls: 0 for no effect and ±100 for the full control effect.

SMILES | outcome | activity change, negative = cytotoxicity
OCCN(CCO)c1cccc(Cl)c1 | inactive | –
FC(F)(F)c1ccccc1-n1ccnc1 | inactive | –
C=C(C)C(=O)OCC(C)(C)COC(=O)C(=C)C | inactive | –
O=C(O)c1cc(Cl)cc([N+](=O)[O-])c1Cl | inactive | –
CCOC(=O)/C=C/c1ccccc1 | inactive | –
CC(S)C(=O)NCC(=O)O (stereo not given) | inactive | –
COCCc1ccc(OCC2CO2)cc1 (stereo not given) | inactive | –
CCCCCCCCC(=O)Cl | inactive | –
O=C(c1ccc(O)cc1)c1ccc(O)c(O)c1O | inactive | –
CN=C(NC#N)Nc1ccc(C2=NNC(=O)CC2C)cc1 (stereo not given) | inactive | –
OC[C@H](Cc1cccc(O)c1)[C@H](CO)Cc1cccc(O)c1 | inactive | –
NNc1nnc(NN)c2ccccc12 | inactive | –
CC(C)(C)OC(=O)c1ccc(O)cc1 | inactive | –
O=P(O)(O)OP(=O)(O)O | inactive | –
CCCCCCCC/C=C\CCCCCCCC(=O)OCCCC | – | 2.67% [at 15.8 µM] (inactive)
CC(C)(C)NC(N)=O | inactive | –
O=C(NCC(O)CO)c1c(I)c(C(=O)NCC(O)CO)c(I)c(N(CCO)C(=O)CO)c1I (stereo not given) | inactive | –
CC(C)C(=O)OCc1cccc(OC(=O)[C@@H]2N3C(=O)[C@@H](NC(=O)Cc4ccccc4)[C@H]3SC2(C)C)c1 | inactive | –
CC(C)NCC(O)COc1cccc2[nH]ccc12 (stereo not given) | inactive | –
Cc1cccc(OCC(O)CNC(C)(C)C)c1C (stereo not given) | inactive | –

SMILES | outcome | activity change, negative = cytotoxicity
C#CC(C)N(C)C(=O)Nc1ccc(Cl)cc1 (stereo not given) | inactive | –
CC(=O)OC(C)OC(=O)C(C)c1ccc(-c2ccccc2)c(F)c1 (stereo not given) | inactive | –
O=C(O)c1cc(Br)c(O)c(Br)c1 | inactive | –
CC(C)(C)c1n[nH]c(=S)n(N)c1=O | inactive | –
COc1cc(C(=S)N2CCOCC2)cc(OC)c1OC | inactive | –
CC(=O)/C=C/C1C(C)=CCC(C)C1(C)C (stereo not given) | inactive | –
CC(C)N(c1ccccc1)C(C)C | inactive | –
ClCCCl | inactive | –
OCCCCC(O)CO (stereo not given) | inactive | –
Cc1cc2cc3c(C)cc(=O)oc3c(C)c2o1 | inactive | –
C=C(C)C1CCC(C)(O)CC1 (stereo not given) | inactive | –
O=C1O[C@@H]2[C@@H](O)[C@H](O)O[C@@H]2[C@H]1O | inactive | –
C[C@@H](Oc1ccc(CNC(=O)c2cccnc2Oc2ccc3c(c2)OCO3)c(F)c1)C(=O)O | inactive | –
CC(=O)c1ccc2c(c1)Cc1ccccc1-2 | inactive | –
CC(=O)c1sc(C)nc1C | inactive | –
CCC(C)(CCC(C)C)C(=O)O (stereo not given) | inactive | –
CN(C)C(=O)CNC(=O)Cc1ccccc1 | inactive | –
CCOCCOC(=O)/C=C/c1ccc(OC)cc1 | inactive | –
COCCOCCOCCOCCOCCO | inactive | –
N[C@@H](COP(=O)(O)O)C(=O)O | – | 0.52% [at 15.8 µM] (inactive)
